# Data as given in PubChem BioAssay AID488890 (Southern Research Specialized Biocontainment Screening …, 2010).
# Out of some 320,000 compounds screened, about 1,300 (0.41%) were called active. About 3% were inconclusive and are not listed. No rule for the calls is given here. These entries were drawn from the full list. Measured potencies and affinities stand elsewhere.
# Experiment: growth inhibition of non-replicating M. tuberculosis (AID 488890);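 also: plate controls were DMSO cells for no effect and high antibiotic wells for full effect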
# Settings: Mycobacterium tuberculosis non-replicating, at 25 µM, stronger effect = higher value
row,SMILES,inhibition [%]
1,COc1ccc(C(C)(C)NC(=O)C2CCC(=O)N(C3CCCC3)C2)cc1OC (configuration not stated),1.54
2,O=C(O)c1cc(-c2ccc(Cl)cc2)n(-c2ccc(Cl)cc2)n1,28.3
3,O=C(COC(=O)c1ccc(OC(F)F)cc1)Nc1cccc(S(=O)(=O)NC2=NCCC2)c1,-15.4
4,CN(C)S(=O)(=O)N1CCC(Oc2ccc(C(=O)N3C[C@H]4CC[C@H]3C4)cc2)CC1,-6.7
5,O=C(CCS(=O)(=O)Cc1ccccc1)NCC1CCCO1 (configuration not stated),-2.41
6,CNC(=O)n1cc(C)c(-c2cccs2)n1,3.54
7,O=C(NCc1cccnc1)C1CCC(CNS(=O)(=O)c2cccc3nsnc23)CC1 (configuration not stated),-1.6
8,CCOc1cc(S(=O)(=O)NC2CCCCC2)ccc1F,22.4
9,C=CCn1c(SCC(=O)Nc2ccc(C(=O)O)cc2)nc2scc(-c3ccccc3)c2c1=O,6.43
10,CCn1c(C)nc2cc(C(=O)N/N=C/c3ccc(OC)cc3)ccc21,-1.99
11,CCn1c(/C=N/Nc2ccc(C(=O)O)cc2)nc2ccccc21,5.68
12,O=C(Nc1nc2ccccc2n1CCN1CCOCC1)c1ccccc1,78.5
13,Cn1c(NC(=O)c2cccnc2)nc2ccccc21,74.7
14,Cn1c(CCNC(=O)c2ccccc2)nc2ccccc21,-11.6
15,CCCn1c(CNC(=O)c2ccccc2)nc2ccccc21,1.31
16,Cc1ccc(-n2nc3c(=O)n(CCCC(=O)NCc4ccc(Cl)cc4)nc(C)c3c2C)cc1,52.4
17,Cc1ccc(C(C(=O)NC2CCCC2)N(C(=O)c2csnn2)c2ccccc2)o1 (configuration not stated),9.58
18,O=[N+]([O-])c1cccc(/C=N\N2CCN(Cc3ccccc3Cl)CC2)c1,-2.97
19,O=C(COc1ccc(Br)cc1)N1CCC(c2ccccc2)C1 (configuration not stated),68
20,COC(=O)C1(C)CN(S(=O)(=O)c2ccc(C)cc2)c2cc(OC)ccc2C1=O (configuration not stated),35.5
21,Cc1cc(Sc2ccc([N+](=O)[O-])cn2)ccc1Br,12.1
22,O=S(=O)(c1cccc(C(F)(F)F)c1)c1ccc(O)cn1,0.61
23,CC1=NCCN1S(=O)(=O)c1ccc(Br)c(C)c1,1.05
24,O=[N+]([O-])c1ccc(Oc2cccc(C(F)(F)F)c2)nc1,65.4
25,CCOc1ccc(CCNC(=O)COC(=O)Cn2cnc3ccccc3c2=O)cc1OCC,18.2
26,COc1ccccc1CNC(=O)COC(=O)COc1ccccc1Cc1ccccc1,25.1

row,SMILES,inhibition [%]
1,O=C(Nc1cccc(-n2cnnn2)c1)c1ccoc1COc1ccc(Cl)cc1,5.71
2,CSc1ccccc1C(=O)C1CCCN(S(=O)(=O)c2c(C)noc2C)C1 (configuration not stated),-0.64
3,Cc1ccc(Nc2c(-c3ccco3)nc3ccccn23)cc1,43.3
4,c1ccc(Nc2c(-c3ccco3)nc3ccccn23)cc1,43.1
5,CCOc1ccc(S(=O)(=O)N(CC(=O)NCc2cccnc2)c2ccc(F)cc2)cc1,1.08
6,CCN(C[C@H]1N[C@@](CC)(C(=O)OC)[C@H]2C(=O)N(C)C(=O)[C@@H]12)C(=O)Nc1ccc(C)cc1,3.1
7,O=C1c2ccccc2NC(c2ccc3c(c2)OCCO3)N1c1ccc2c(c1)OCCO2 (configuration not stated),29.3
8,O=C(O)C1CC(=O)N(c2ccc3c(c2)OCCO3)C1 (configuration not stated),-10.2
9,CN1CCN(c2ccc(CNC(=O)c3ccc4c(c3)OCCO4)cc2)CC1,-0.49
10,Cc1cc(Cl)ccc1NC(=O)COC(=O)c1nc2nccc(C)n2n1,-0.03
11,O=C(CCN1CCOCC1)c1ccccc1,75.5
12,CC(CN1CCCC1)OC(=O)c1ccc(Br)cc1 (configuration not stated),-10.6
13,COc1cc2c(cc1OC)CN(C(=O)CCC(=O)c1ccc(F)cc1)CC2,19.6
14,O=C(NCCCN1CCOCC1)c1ccc(Br)cc1,17.1
15,COc1cc2c(cc1OC)CN(CCOc1ccc(Br)cc1)CC2,17.6
16,O=C(CN1CCOCC1)c1ccc(Br)cc1,61.8
17,O=C(NCCN1CCOCC1)c1ccc(Cl)cc1,-1.14
18,CC(CN1CCOCC1)OC(=O)c1ccccc1 (configuration not stated),-8.24
19,O=C(CCc1ccccc1)Nc1ccccc1F,18.9
20,COc1ccccc1N(C(=O)CNC(=O)c1ccco1)C(C(=O)NC1CCCC1)c1ccncc1 (configuration not stated),2.47
21,CSc1cccc(NC(=O)CCNS(=O)(=O)c2ccc3[nH]c(=O)oc3c2)c1,-8.71
22,O=C(NCCCN1CCOCC1)c1cc2c([nH]c3ccccc32)c(-c2cccc(Br)c2)n1,77.1
23,CN=C1S/C(=C/c2cn(CC(=O)OC)c3ccccc23)C(=O)N1C,47.1
24,O=C(O)C1CC(=O)N(CCOc2ccccc2)C1 (configuration not stated),-0.16
25,CC1CCC(NC(=O)CCNC(=O)c2ccc(Br)cc2)CC1 (configuration not stated),67.6
26,Cn1cnnc1Sc1ccc(C(=O)NCCC23CC4CC(CC(C4)C2)C3)cc1[N+](=O)[O-],33.9

row,SMILES,inhibition [%]
1,COc1ccc(C(C)C)cc1S(=O)(=O)NCC1CCCO1 (configuration not stated),16
2,CC1CCCN(CCOc2ccc(Br)cc2)C1 (configuration not stated),16.9
3,CC1CCCN(CCC(=O)Nc2ccc(Br)cc2)C1 (configuration not stated),10.6
4,COc1ccc(OC)c2c1CC(C)(C)NC2=O,-28.9
5,COc1ccc(/C=C2\SC(=S)N(CCCC(=O)Nc3ccc(O)cc3)C2=O)cc1,53.3
6,COc1ccc(/C=C2/SC(=S)N(CCCC(=O)Nc3ccc(O)cc3)C2=O)cc1,71.1
7,Cc1ccc(S(=O)(=O)CCC(=O)Oc2ccc3c(C)cc(=O)oc3c2)cc1,6.87
8,CC(C)CNC(=O)N1c2ccccc2Sc2ccccc21,30.4
9,N=c1c(S(=O)(=O)c2ccc(Cl)cc2)cc2c(=O)n3ccccc3nc2n1CCc1ccccc1,16.6
10,Cc1ccc(C)c(OCCCN2CCCC2)c1,-3.13
11,Brc1ccc(/C=N/Nc2nc3ccccc3o2)cc1,0.82
12,Fc1ccccc1/C=N/Nc1nc2ccccc2o1,14.1
13,Oc1ccc(/C=N/Nc2ncc(Br)cn2)c(O)c1,57.8
14,Oc1ccc(Br)cc1/C=N/Nc1ncc(-c2ccccc2)cn1,1.56
15,Clc1cc(Cl)cc(NC2=NCCS2)c1,5.95
16,COc1ccc(S(=O)(=O)n2oc(=O)cc2-c2ccccc2)cc1OC,-6.84
17,Cc1occc1C(=O)NC1CCCc2ccccc21 (configuration not stated),3.75
18,Cc1ccc(NC(=O)COc2ncnc3sccc23)cc1S(=O)(=O)N(C)C,7.74
19,Cc1c(C#N)c2ccccc2n1C,-15.1
20,O=C(O)C1CC(=O)N(c2ccc(OCc3ccccc3Cl)cc2)C1 (configuration not stated),31.4
21,COc1cccc(COC(=O)C2CC(=O)N(Cc3ccc(C)cc3)C2)c1OC (configuration not stated),76.5
22,NC(=O)C1CC(=O)N(c2ccc(OCc3ccccc3Cl)cc2)C1 (configuration not stated),58.3
23,COc1ccc(N2CC(C(=O)OCC(=O)c3ccc(C)cc3)CC2=O)cc1 (configuration not stated),23.6
24,COC(=O)C1CC(=O)N(c2ccc(C)cc2)C1 (configuration not stated),24.5
25,O=C(OCc1ccccc1Cl)C1CC(=O)N(Cc2ccco2)C1 (configuration not stated),12.3
